# Reference: the supplement of paper PMC11417369
# Over roughly 25,000 sequences, “ln(normalized median fluorescence intensity)” has its median near 9.3; the highest 2% begin near 10. The full list was thinned out, with the highest values kept by preference.
# System: PF3D7_0420300 AP2 domain 1 (GST-tagged)
# Test: gcPBM binding intensity (ln(normalized median fluorescence intensity)); higher = stronger DNA binding
# Method in brief: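 Plasmodium falciparum DNA-binding domains carrying a GST tag were expressed in E. coli and applied for 1 h, at about 25 μg on average, to an Agilent 4 × 180k array. The array held primer-extended double-stranded 36-bp intergenic genomic probes together with negative controls, and binding took place in 1× PBS with 1% milk, 0.2 mg/ml BSA, 0.5% salmon testes DNA and 0.03% Triton X-100. An Alexa488 anti-GST antibody detected bound protein, and the array was scanned at 488 nm. Binding intensity is taken as the highest Masliner-normalised natural-log median intensity across replicate spots of either probe orientation.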
row,Sequence,gcPBM binding intensity (ln)
1,ATTATAAATATATTTTGTACTTAAAAGGAAAAAAAA [XGTACX_site55],9.02
2,CAAAAAAACAAACACACACACACACCCATATATATA [CACACA_site3653],10.2
3,CGCGCCCAGAAACACACACACACACCGATATATATA [CACACA_site5250],10.3
4,CATACATATATTATTGCACACATATAAAATACCCCC [CACACA_site9292],10.3
5,CACAAACAAAAACACACACACACACCGACAAAAATG [CACACA_site5362],10
6,TACATATATAAAAAAACACACACATATATATATATA [CACACA_site8315],9.54
7,ATTGTGCTCATCAGCACACACAACATCATGTAATAA [CACACA_site1863],9.47
8,AAACTTGTAAGAAACACACACACACCCATATATATA [CACACA_site797],10.1
9,TATATATATATATATACACACACACCCATATATATA [CACACA_site8812],9.94
10,CAGACGCACGTATTTGCACACATTGCCACGTAATTA [CACACA_site3349],9.42
11,TAAAAAAGAAAATATATACACACCAAAAAAAAAAAA [CACACA_site3146],9.66
12,GAAATACCGGAAAGCAAACACACATTTTAAAACCAT [CACACA_site3861],9.68
13,TCATAGTATAGACACACACACACACGCATATAAATA [CACACA_site6915],10.2
14,AAAAAATACAAACACACACACACACCCATATATATA [CACACA_site3560],10.2
15,TATATAAAGATATATACACACAAAAAAAAAAAAAAA [CACACA_site6778],9.32
16,TATATAAAAATATACACACACAAATGTATATATATA [CACACA_site220],9.68
17,AACATACACATATACACACACACATATATACATATA [CACACA_site1093],10.2
18,TATAATAAATCAAATGCACACACACTAATAAAAAAA [CACACA_site7937],10.1
19,ATAAATACATATAAAAGTACACACACACACATATAT [XGTACX_site1744],10.4
20,TATATATATATATATACACACATATATATAAATATA [CACACA_site2035],9.2

row,Sequence,gcPBM binding intensity (ln)
1,TTTTTCTGTTCTTTTTGTACTTAAATATATTTATTT [XGTACX_site5658],9.57
2,TAATTTTTGAAACACACACACATATATATATATATA [CACACA_site94],9.71
3,AATTAACAAAAACACACACACACACCGACAAAAAAA [CACACA_site4444],10.3
4,TAATTTCTTTAGGGGGTGCTTTTATAGTTTTTATTA,10.1
5,GACATAAAATTCAAAGTGCATAAATAAAATAAACCC,9.49
6,AATATATACATACATACATGCACATATATATATATA [TGCATGCA_site393],9.36
7,TGCACGCACAGACACACACACAACTAAAAAATAATG [CACACA_site7250],9.72
8,TCTTTTTTTACTTTCTTTTTTTTTTTTTTTTTTTTT [XGTACX_negctrl_site610],9.11
9,TACGCTCCCAGACACACACACACACCGATATAATAT [CACACA_site8098],10.3
10,CGCGCACCCAGACACACACACACACCCATATATATA [CACACA_site2203],10.2
11,TAAATAAGCACATACACACATACATACATACATAAA [CACACA_site4017],9.87
12,TACCTTTATTAATAAAGTACATTAATCTGTGTATAC [XGTACX_site8720],9.09
13,ATATTTACTCACGTCTTGCACTGAGCAAGCATTATA,9.02
14,TACAGATATTATTGCACACATATAAAATACCCCCAA [CACACA_site6014],9.89
15,TCAAATAATTTGTTGACACACACACCCACATACATA [CACACA_site8717],9.85
16,AATATATATATATGTACACACTCCAATACATATACA [CACACA_site2682],9.42
17,ATCAACAAAACATACACACACATATAGATTTATATA [CACACA_site7415],10
18,AGCAAATACAAACACACACACACATATACATATATA [CACACA_site3497],10.2
19,CATATAAATAAATACACACACACACGCCTTATAATT [CACACA_site7830],10.2
20,AAAAAAAAAAAAAATACACACACACCGATATATATA [CACACA_site8142],10.1

row,Sequence,gcPBM binding intensity (ln)
1,AACATATATATATATACATGCATATGAACAACGAAT [TGCATGCA_site93],9.62
2,AATAAATATATATACACACCCATATATATATATATA [CACACA_site2595],9.43
3,AAAAAAAAAAAAAAAAAAAAATTTCAATTATATTGA [GTGCAC_negctrl_site642],8.91
4,TATATAACTGTCTTCACACACACATATAAATAAATA [CACACA_site7317],9.77
5,CACATACATATATACACACACAAAATAATAAAATAA [CACACA_site2308],10
6,ATTTTTTTATAAAATTTTTTATATATTAAATATTAT [CACACA_negctrl_site135],9.04
7,ATTTTTATACGTTTTTTTTTTTTTTTTTTTTATTTA [CACACA_negctrl_site1142],9.62
8,TCAAAAGAAATAAAAACATGCATAAAAGTAAAAATA [TGCATGCA_site832],9.33
9,AGATATCTTGTGAAATAAAAAAAATAATTGCTTATA [CACACA_negctrl_site798],8.94
10,TTTTACTTAAAACACACACACACAAAAAAAAAAAAA [CACACA_site947],9.96
11,AGCAAAAATTAAATAAATAAATATATATATATATAT [TGCATGCA_negctrl_site449],9.12
12,CATTCAAACAAAAAAAGTACTCATCACATAATATAT [XGTACX_site1251],9.44
13,TCATAGTAGAAACACACACACACACCCATATATATA [CACACA_site1737],10.2
14,ACATCAAGCAGACACACACACACACCCACCCACCCA [CACACA_site8012],10.4
15,AAGGATATAACATACACACACACACCCATATATATA [CACACA_site4142],10.3
16,TATAAATATATATACACACACACATTAATACATATA [CACACA_site3488],10.2
17,CCTAAATTATATTATGCACACTTAAAAATATATTTA [CACACA_site5861],9.14
18,TATTAATACGGACACACACACACACTAGATAAAATA [CACACA_site4295],10.2
